Laboratory results reported in PubChem BioAssay (Tox21).
Inconclusive results are not listed. Entries that show only a call come without a potency. Activity calls are given as the source filed them. Unless noted, calls follow the shape of the dose curve; as a rule, active = well fitted curve in the direction sought with a large enough effect in the repeat runs; inconclusive = weak or mixed curves; inactive = no such curve, though single readings can be large; an effect the other way counts as inactive or inconclusive.

Columns and labels:
[1] = qHTS assay to identify small molecule HDAC inhibitors (AID 1259364);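 also: wild-type HCT-116 cells with endogenous class I/II HDAC activity; top concentration of the series differs between compounds; nearly all actives have a fitted effect of over 45% in size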
Summary of the method: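 Screening used wild-type human colon HCT-116 cells incubated overnight, dosed with compounds for 2 hours, and assayed with a homogeneous luminogenic HDAC I/II reagent for 30 minutes at room temperature.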

[2] = qHTS assay to identify small molecule HDAC inhibitors - cell viability counter screen (AID 1259365); also: nearly all actives have a fitted effect of over 50% in size; also: potency is read from the fitted curve at half-maximal effect
Summary of the method: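 Luminescence from CellTiter-Glo, developed 30min at room temperature, reports viability of wild-type HCT-116 cells treated 2hr with compounds at 37 C and 5% CO2 after overnight plating.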

[3] = qHTS assay to identify small molecule agonists of the sonic hedgehog signaling (Shh) pathway - cell viability counter screen (AID 1259366); also: nearly all actives have a fitted effect of over 50% in size; also: potency is read from the fitted curve at half-maximal effect
Summary of the method: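 Cytotoxicity counter screen run in the same wells as the Shh reporter assay. NIH/3T3 cells carrying a Gli1 response element–driven luciferase were treated with DMSO-dissolved compounds for 24hr, and live-cell protease activity was measured with CellTiter-Fluor.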

[4] = qHTS assay to identify small molecule antagonists of the sonic hedgehog signaling (Shh) pathway - cell viability counter screen (AID 1259367); also: nearly all actives have a fitted effect of over 55% in size; also: potency is read from the fitted curve at half-maximal effect
Summary of the method: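 Fluorescence read-out (CellTiter-Fluor, 1 hr at 37C) taken after 23 hr compound treatment of 3T3 Gli1-Luc cells stimulated with conditioned medium. Cells were seeded at 2,000 per well and pre-incubated 4 hr.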

[5] = qHTS assay to identify small molecule agonists of the sonic hedgehog signaling (Shh) pathway (AID 1259368; calls by dose curve;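 also: NIH/3T3-derived 3T3Gli1-Luc cells carrying a stable Gli1-driven firefly luciferase reporter; series mostly up to about 92 µM; nearly all actives have a fitted effect of over 15% in size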)
Summary of the method: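 Hedgehog pathway agonism scored by increased firefly luciferase luminescence in 3T3Gli1-Luc cells treated 24 hr at 37 C; detection used a 30 min room-temperature reagent incubation.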

[6] = qHTS assay to identify small molecule agonists of the androgen receptor (AR) signaling pathway in the presence of an antagonist - cell viability counter screen (AID 1259379); also: nearly all actives have a fitted effect of over 25% in size; also: potency is read from the fitted curve at half-maximal effect
Summary of the method: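 MDA-kb2 viability measured by CellTiter-Fluor fluorescence in the same wells as the luciferase signal; nilutamide 3.0uM final; 15-point compound titration; 16 hr at 37C.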

[7] = qHTS assay to identify small molecule antagonists of the sonic hedgehog signaling (Shh) pathway (AID 1259369; calls by dose curve; also: nearly all actives have a fitted effect of over 45% in size; also: potency is read from the fitted curve at half-maximal effect)
Summary of the method: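 NIH/3T3 stable Gli1-Luc clone, 2,000 cells/well, 4hr settle; cpd + conditioned medium 24hr; Luc reagent 30min RT; luminescence.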

[8] = target: Estrogen receptor beta (Homo sapiens) (UniProt Q92731); experiment: qHTS assay to identify small molecule agonists of the estrogen receptor beta (ER-beta) signaling pathway (AID 1259377; active = well fitted activation curve with a large enough effect in the signal ratio in the repeat runs, not every such curve was filed as active; the % refers to the signal ratio)
Sequence of Estrogen receptor beta (Homo sapiens) (Q92731 whole entry, looked up): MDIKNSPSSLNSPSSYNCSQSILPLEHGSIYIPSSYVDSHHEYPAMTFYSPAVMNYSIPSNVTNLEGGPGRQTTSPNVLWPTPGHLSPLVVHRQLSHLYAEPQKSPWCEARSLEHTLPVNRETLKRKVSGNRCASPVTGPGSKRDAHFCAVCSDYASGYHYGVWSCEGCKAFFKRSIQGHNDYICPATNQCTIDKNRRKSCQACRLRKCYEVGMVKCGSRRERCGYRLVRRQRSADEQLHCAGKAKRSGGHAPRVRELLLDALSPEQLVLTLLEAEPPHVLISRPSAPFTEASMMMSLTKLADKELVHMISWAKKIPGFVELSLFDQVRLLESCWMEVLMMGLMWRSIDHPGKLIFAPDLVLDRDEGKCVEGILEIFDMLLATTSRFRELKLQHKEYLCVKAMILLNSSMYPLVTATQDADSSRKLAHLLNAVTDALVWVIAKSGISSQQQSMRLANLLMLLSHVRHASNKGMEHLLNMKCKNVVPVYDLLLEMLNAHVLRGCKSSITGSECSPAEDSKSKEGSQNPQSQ
Summary of the method: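 HEK293T ER-beta-UAS-bla; 2% charcoal-stripped FBS; cells pre-incubated 6 hr, compound 16 hr, 37C/5% CO2; LiveBLAzer B/G FRET substrate 2 h RT; fluorescence intensity read.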

[9] = target: Estrogen receptor beta (Homo sapiens) (UniProt Q92731); experiment: qHTS assay to identify small molecule antagonists of the estrogen receptor beta (ER-beta) signaling pathway (AID 1259378; active = well fitted inhibition curve with a large enough effect in the signal ratio in the repeat runs, not every such curve was filed as active; the % refers to the signal ratio)
Summary of the method: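 ER-beta-UAS-bla HEK293T cells in 2% charcoal-stripped FBS medium treated with compound plus 1nM final 17-beta-estradiol for 16 hr at 37C. Beta-lactamase reporter read by FRET substrate fluorescence after 2 hours at room temperature.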

Row | SMILES | Potency [1] | Potency [2] | Potency [3] | Potency [4] | Potency [5] | Potency [6] | Potency [7] | outcome [8] | Potency [9]
1 | Clc1nc(C(Cl)(Cl)Cl)c(Cl)c(Cl)c1Cl | inactive | inactive | inactive | inactive | inactive | 21.7 µM (active) | – | – | –
2 | C=CCc1cc(S(=O)(=O)c2ccc(O)c(CC=C)c2)ccc1O | inactive | inactive | – | 24.3 µM (active) | inactive | – | inactive | – | –
3 | CC(C=O)c1ccccc1 (centres undefined) | inactive | inactive | inactive | inactive | – | inactive | inactive | inactive | –
4 | COc1cccc(-c2ccc(/C=C\CN3CCCCCC3)cc2Cl)c1 | inactive | inactive | – | – | inactive | – | 10.8 µM (active) | inactive | –
5 | CCc1cccc(C)c1N(C(=O)CS(=O)(=O)O)C(C)COC (centres undefined) | inactive | inactive | inactive | inactive | – | inactive | inactive | inactive | inactive
6 | Cc1cc(F)ccc1-c1cc(N2CC[C@@H](O)[C@H]2CO)ncc1N(C)C(=O)C(C)(C)c1cc(C(F)(F)F)cc(C(F)(F)F)c1 | inactive | inactive | 42.6 µM (active) | – | inactive | 53.6 µM (active) | – | – | –
7 | CC/C=C\C/C=C\C/C=C\CCCCCCCC(=O)OC | inactive | inactive | – | – | inactive | – | 43.3 µM (active) | – | –
8 | CN(C[C@@H](CC[N+]12CCC(C3CCCCC3)(CC1)CC2)c1ccc(Cl)c(Cl)c1)C(=O)c1cc(C(F)(F)F)cc(C(F)(F)F)c1 | inactive | 12.2 µM (active) | – | inactive | inactive | 68.6 µM (active) | inactive | – | –
9 | CCOC(=O)OC(=O)OCC | inactive | inactive | inactive | inactive | – | inactive | inactive | – | inactive
10 | Cc1cc(Br)ccc1NC(=O)CCl | inactive | inactive | 9.69 µM (active) | 19.3 µM (active) | – | 54.5 µM (active) | 4.33 µM (active) | – | –
